Drawing on PubChem BioAssay (EPA / NIEHS), this text covers outcome and AC50 for 40 molecules.

Activity calls are given as the source filed them. The calls were made as follows: active = hit-call score of the fitted dose curve at least 0.9, where 1 is the maximum; inactive = score below 0.9.

A word on the AC50: it is the midpoint of the concentration-response curve, whichever way the signal moves.

The first assay in a line: ATG_AP_1_CIS: Attagene CIS-FACTORIAL HepG2 Assay for human Activator Protein 1 (AP-1) (AID 2282931). The note with it: HepG2 Attagene cis-factorial AP-1 reporter mRNA; actives raise or lower the signal. The procedure, abridged:
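HepG2, transient cis-reporter transfection; 24 h; readout RT-PCR/CE fluorescence; DMSO baseline, gain and loss fitted.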
`Cc1cc(=O)n(-c2ccccc2)n1C`: the molecule was classed as inactive.
`CC1(C)[C@H]2CC[C@]1(C)C(=O)C2`: the result was inactive.
As to `C=C[Si](OC(C)=O)(OC(C)=O)OC(C)=O`, the molecule was called inactive.
Turning to `COC=O`, the molecule was called inactive.
As to `C=CC=CC=CCCCCC`, the molecule was classed as inactive.
As for `Cc1ccc(N/N=c2\c(=O)cc/c(=N/Nc3ccc(S(=O)(=O)O)cc3)c2=O)c(C)c1`, the outcome was inactive.
Consider `C1CN(SSN2CCOCC2)CCO1`, for which the call was inactive.
For `O=S(=O)(O)c1cc(S(=O)(=O)O)c2ccc3c(S(=O)(=O)O)cc(S(=O)(=O)O)c4ccc1c2c43`, the molecule was called inactive.
On the same count and under the same terms, the value for `CCC(CC)C(=O)O` was “inactive”; that for `O=C1c2ccccc2C(=O)C1c1nc2ccccc2c(Br)c1O` was “inactive”; that for `NNC(=O)c1cccc(C(=O)NN)c1` was “inactive”.
The same measure, in the same setting: the entry for `CC(=O)Nc1ccc2c(c1)Cc1cc(NC(C)=O)ccc1-2` is “inactive”; for `CCOC(=O)c1ccc(N(C)C)cc1` it is “inactive”.
Consider `C=C(C)[C@@H]1CCC2=CCC[C@@H](C)[C@]2(C)C1`, for which the half-maximal activity concentration (AC50) was 100 µM (active).
In the case of `CCCNC(=O)NS(=O)(=O)c1ccc(Cl)cc1`, the call was inactive.
As for `COCc1c(C(C)C)nc(C(C)C)c(/C=C/[C@@H](O)C[C@@H](O)CC(=O)O)c1-c1ccc(F)cc1`, the molecule was called inactive.
The same measure, in the same setting: the value for `COC(F)(F)C(F)(C(F)(F)F)C(F)(F)F` was “inactive”.
For `Nc1ccc(N=Nc2ccccc2)c(N)n1`, the outcome was inactive.
For the molecule `Cc1ccc2c(c1)C(=O)c1ccccc1C2=O`, the result was inactive.
`CC(C)(C)c1n[nH]c(=O)n(N)c1=O`: the outcome was inactive.
On to `COc1ccc2nc(N)sc2c1`, for which the molecule was classed as inactive.
On to `COC(=O)c1c(C)cc(O)c(C)c1O`, for which the outcome was inactive.
Still for that read-out and setting: the value for `CC1(C)O[C@@H]2C[C@H]3[C@@H]4C[C@H](F)C5=CC(=O)C=C[C@]5(C)[C@@]4(F)[C@@H](O)C[C@]3(C)[C@]2(C(=O)CO)O1` was “inactive”.
On to `CCC(=O)Oc1ccc(/C(CC)=C(\CC)c2ccc(OC(=O)CC)cc2)cc1`, for which the AC50 is 11.6 µM (active).
As to `c1ccc(CNCc2ccccc2)cc1`, the molecule was called inactive.
As for `CCCCCCCCCCC=CC#N`, the AC50 was 111 µM (active).
Consider `C=C[Si](C)(C)O[Si](C)(C)C=C`, for which the outcome was inactive.
Same read-out and setting: the entry for `Cc1ccc(N)c([N+](=O)[O-])c1` is “inactive”.
Turning to `CCOC(=O)N1CCC(=C2c3ccc(Cl)cc3CCc3cccnc32)CC1`, the molecule was classed as inactive.
As for `NC(=O)NNC(N)=O`, the molecule was called inactive.
Regarding `CCC(C)C=O` (stereo not given), the molecule was classed as inactive.
Take `O=P(O)(O)Oc1ccccc1`: the result was inactive.
Turning to `CCCCC(CC)COC(=O)c1ccccc1O` (stereo not given), the molecule was classed as inactive.
As for `CC(=O)Oc1ccc(C)cc1`, the molecule was classed as inactive.
For `C[C@]12C=CC(=O)C=C1CC[C@@H]1[C@@H]2[C@@H](O)C[C@@]2(C)[C@H]1CC[C@]2(O)C(=O)CO`, the outcome was inactive.
Regarding `CC(C)c1ccc2cc(C(C)C)ccc2c1`, the AC50 was 55.8 µM (active).
In the case of `CCC(CO)CO`, the molecule was classed as inactive.
For the molecule `O=c1cc(-c2ccccc2)oc2ccccc12`, the call was inactive.
With `O=Cc1ccc(CO)o1`, the outcome was inactive.
With `CC1=CC[C@H]2C[C@@H]1C2(C)C`, the molecule was classed as inactive.

The nature of another assay: ATG_AP_2_CIS: Attagene CIS-FACTORIAL HepG2 Assay for human Activator Protein 2 (AP-2) (AID 2282932). The note with it: HepG2 AP-2 cis-reporter, Attagene transcription factor profiling; actives raise or lower the signal. The procedure, abridged:
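Endogenous transcription factor activity is reported through transfected multiplex reporter constructs in HepG2, after 24 h of compound exposure. Transcripts were quantified by RT-PCR and capillary electrophoresis of fluorescent fragments. Bidirectional fit against DMSO.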
Consider `Cc1cc(=O)n(-c2ccccc2)n1C`, for which the result was inactive.
Turning to `CC1(C)[C@H]2CC[C@]1(C)C(=O)C2`, the molecule was classed as inactive.
On the same count and under the same terms, the value for `C=C[Si](OC(C)=O)(OC(C)=O)OC(C)=O` was “inactive”.
The same measure, in the same setting: the value for `COC=O` was “inactive”; that for `C=CC=CC=CCCCCC` was “inactive”; that for `Cc1ccc(N/N=c2\c(=O)cc/c(=N/Nc3ccc(S(=O)(=O)O)cc3)c2=O)c(C)c1` was “inactive”.
Regarding `C1CN(SSN2CCOCC2)CCO1`, the result was inactive.
Still for that read-out and setting: the value for `O=S(=O)(O)c1cc(S(=O)(=O)O)c2ccc3c(S(=O)(=O)O)cc(S(=O)(=O)O)c4ccc1c2c43` was “inactive”; that for `CCC(CC)C(=O)O` was “inactive”.
On to `O=C1c2ccccc2C(=O)C1c1nc2ccccc2c(Br)c1O`, for which the outcome was inactive.
Turning to `NNC(=O)c1cccc(C(=O)NN)c1`, the result was inactive.
The same measure, in the same setting: the entry for `CC(=O)Nc1ccc2c(c1)Cc1cc(NC(C)=O)ccc1-2` is “inactive”.
Take `CCOC(=O)c1ccc(N(C)C)cc1`: the outcome was inactive.
`C=C(C)[C@@H]1CCC2=CCC[C@@H](C)[C@]2(C)C1`: the call was inactive.
With `CCCNC(=O)NS(=O)(=O)c1ccc(Cl)cc1`, the call was inactive.
`COCc1c(C(C)C)nc(C(C)C)c(/C=C/[C@@H](O)C[C@@H](O)CC(=O)O)c1-c1ccc(F)cc1`: the call was inactive.
On the same count and under the same terms, the value for `COC(F)(F)C(F)(C(F)(F)F)C(F)(F)F` was “inactive”; that for `Nc1ccc(N=Nc2ccccc2)c(N)n1` was “inactive”; that for `Cc1ccc2c(c1)C(=O)c1ccccc1C2=O` was “inactive”.
`CC(C)(C)c1n[nH]c(=O)n(N)c1=O`: the molecule was classed as inactive.
Regarding `COc1ccc2nc(N)sc2c1`, the result was inactive.
On the same count and under the same terms, the entry for `COC(=O)c1c(C)cc(O)c(C)c1O` is “inactive”; for `CC1(C)O[C@@H]2C[C@H]3[C@@H]4C[C@H](F)C5=CC(=O)C=C[C@]5(C)[C@@]4(F)[C@@H](O)C[C@]3(C)[C@]2(C(=O)CO)O1` it is “inactive”; for `CCC(=O)Oc1ccc(/C(CC)=C(\CC)c2ccc(OC(=O)CC)cc2)cc1` it is “inactive”.
As to `c1ccc(CNCc2ccccc2)cc1`, the outcome was inactive.
The same measure, in the same setting: the entry for `CCCCCCCCCCC=CC#N` is “inactive”.
As for `C=C[Si](C)(C)O[Si](C)(C)C=C`, the molecule was classed as inactive.
With `Cc1ccc(N)c([N+](=O)[O-])c1`, the call was inactive.
The same measure, in the same setting: the value for `CCOC(=O)N1CCC(=C2c3ccc(Cl)cc3CCc3cccnc32)CC1` was “inactive”; that for `NC(=O)NNC(N)=O` was “inactive”; that for `CCC(C)C=O` (stereo not given) was “inactive”.
For `O=P(O)(O)Oc1ccccc1`, the molecule was classed as inactive.
Consider `CCCCC(CC)COC(=O)c1ccccc1O` (stereo not given), for which the molecule was classed as inactive.
Same read-out and setting: the entry for `CC(=O)Oc1ccc(C)cc1` is “inactive”; for `C[C@]12C=CC(=O)C=C1CC[C@@H]1[C@@H]2[C@@H](O)C[C@@]2(C)[C@H]1CC[C@]2(O)C(=O)CO` it is “inactive”.
For the molecule `CC(C)c1ccc2cc(C(C)C)ccc2c1`, the molecule was called inactive.
With `CCC(CO)CO`, the result was inactive.
Turning to `O=c1cc(-c2ccccc2)oc2ccccc12`, the concentration at half-maximal activity (AC50) was 26.3 µM (active).
Turning to `O=Cc1ccc(CO)o1`, the call was inactive.
`CC1=CC[C@H]2C[C@@H]1C2(C)C`: the call was inactive.
